Source: PubChem BioAssay (National Center for Advancing Translational Sciences (NCATS))
HTT prom inh = Primary qHTS for Identification of Small Molecule Inhibitors of Huntingtin Promoter Activity; HEK293 HTT promoter firefly luciferase reporter, 24 h; Potency, µM (highest dose often 57.5 µM), for inactives: at the top dose activity change, negative = inhibition, usual class: inhibitors; 48,000 compounds, 0.93% hits; AID 1508623, 2021; also: potency is read from the fitted curve at half-maximal effect; nearly all actives have a fitted effect of over 50% in size
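HEK293 cells carrying firefly luciferase reporters were seeded at 2,500 per well in Opti-MEM and cultured for 24 h. They were then treated with compounds at up to 57.5 uM final for 24 h at 37 degrees C before Dual-Glo luminescence readout.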
NTMT1 inhibitor = Primary qHTS for Inhibitors of N-terminal methyltransferase 1 (NTMT1): MTaseGlo Assay. N-terminal Xaa-Pro-Lys N-methyltransferase 1 (Homo sapiens), Q9BV86. NTMT1 MTase-Glo SAH luminescence, purified enzyme. Potency, µM (top dose mostly 114 µM), for the others: top-dose activity change, negative = inhibition, hits mostly inhibitors. 59,000 compounds, 2.5% hits;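 also: potency is read from the fitted curve at half-maximal effect; plate controls were DMSO vehicle for no effect and no enzyme for full effect; nearly all actives have a fitted effect of over 65% in size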
GALC G270D act = A Novel Cell-Based Assay to Identify Small Molecules for B -Galactocerebrosidase. P54803. 45,000 compounds, 0.1% hits. 145M-Twi-hGALC-G270D cells (Twitcher mouse brain line with human GALC G270D), HMU-beta-Gal fluorescence, 48 h. Potency, µM (series often up to 57.5 µM), most hits filed as activators. AID 1159614, 2016; also: potency is read from the fitted curve at half-maximal effect; 0% is about no effect; nearly all actives have a fitted effect of over 65% in size
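Fluorogenic HMU-b-Gal hydrolysis (0.1 mM final, pH 5.2 citrate-phosphate with 1 mg/mL sodium taurocholate; carbonate stop buffer) measures mutant GALC activity after compound treatment of live 145M-Twi Twitcher brain cells stably carrying human GALC-G270D, with wild-type GALC line alongside; activation sought.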
HTT-AS act = Primary qHTS for Identification of Small Molecule Activators of Huntingtin-Antisense Promoter Activity; HEK293 HTT-AS promoter firefly luciferase reporter, 24 h; response scale: percent change from vehicle, -100% = no light; Potency, µM (highest dose often 57.5 µM), inactives show at the top dose activity change, positive = activation, hits mostly activators; 48,000 compounds, 0.24% hits; AID 1508624, 2021; also: potency is read from the fitted curve at half-maximal effect; nearly all actives have a fitted effect of over 55% in size
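Firefly luciferase readout (Dual-Glo, 10 min RT) after 24 h, 37 °C compound exposure (final up to 57.5 uM) of HEK293 reporter cells cultured 24 h beforehand; PTC124 at 50 uM final as control inhibitor; activity scaled vehicle 0%, zero RLU -100%.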
FH mod = Identification of activators of human fumarate hydratase by quantitative high-throughput screening; Fumarate hydratase, mitochondrial (Homo sapiens), P07954; FH coupled MDH/diaphorase resazurin fluorescence, 15 min; Potency, µM (doses to about 79.9 µM), for inactives: top-dose activity change, negative = inhibition, most hits filed as inhibitors; 54,000 compounds, 0.22% hits; also: potency is read from the fitted curve at half-maximal effect; % is scaled to controls: 0 for no effect and ±100 for the full control effect; the screen sought activators but most active calls are inhibition curves; nearly all actives have a fitted effect of over 45% in size
Target sequence (P07954 whole entry, looked up): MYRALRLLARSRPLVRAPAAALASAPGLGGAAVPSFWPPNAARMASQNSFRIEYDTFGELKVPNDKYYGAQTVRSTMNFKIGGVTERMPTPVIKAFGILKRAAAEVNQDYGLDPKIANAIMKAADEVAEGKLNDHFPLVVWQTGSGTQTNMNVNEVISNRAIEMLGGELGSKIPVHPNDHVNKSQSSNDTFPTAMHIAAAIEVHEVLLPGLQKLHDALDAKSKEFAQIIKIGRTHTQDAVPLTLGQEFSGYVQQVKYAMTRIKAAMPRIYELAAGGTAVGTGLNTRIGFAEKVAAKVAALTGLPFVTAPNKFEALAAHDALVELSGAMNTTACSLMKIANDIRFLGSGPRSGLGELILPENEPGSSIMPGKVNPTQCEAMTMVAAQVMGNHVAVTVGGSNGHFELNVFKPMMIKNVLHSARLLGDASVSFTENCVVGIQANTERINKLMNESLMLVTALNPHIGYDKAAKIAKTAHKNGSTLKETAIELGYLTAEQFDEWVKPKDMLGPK
DRV1 agonist = qHTS for Agonists of Human Resolvin D1 Receptor DRV1. Probable G-protein coupled receptor 32 (Homo sapiens), O75388. CHO-K1 GPR32 beta-arrestin PathHunter luminescence, 90 min; zero percent set by DMSO-only wells. activation, % at 76.9 µM. 48,000 compounds, 2.5% hits. AID 1346428, 2018;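 active = activation of at least 60% and not above a set upper limit, about 1 call in 100 departs from these limits; inconclusive = activation of 40% to 60%, or above that upper limit; inactive = activation under 40%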; also: 0% is about no effect
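PathHunter beta-arrestin recruitment in CHO-K1 cells stably expressing ProLink-tagged GPR32. Cells were exposed to compound for 90 min at 37 C, then chemiluminescence was read after 1 h detection at ambient temperature; DMSO served as basal control.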
Sfp PPTase inh = qHTS Assay for Inhibitos of Bacillus subtilis Sfp phosphopantetheinyl transferase (PPTase): Chemistry Optimization Followup | shares compounds with NTMT1 inhibitor | purified Sfp PPTase enzyme activity, qHTS | Potency, µM (series often up to 114 µM), for the others: at the highest dose activity change, negative = inhibition, usual class: inhibitors | 230 compounds, 78% hits
Sfp SAR2 = qHTS Assay for Inhibitors of Bacillus subtilis Sfp phosphopantetheinyl transferase (PPTase): SAR Round 2; shares compounds with NTMT1 inhibitor; purified Sfp enzyme, PPTase activity, qHTS; Potency, µM (highest dose often 57.1 µM), for inactives: top-dose activity change, negative = inhibition, most hits filed as inhibitors; 230 compounds, 87% hits; AID 602370, 2012
hGST A1-1 inh = qHTS Assay for Inhibitors of Bacillus subtilis Sfp phosphopantetheinyl transferase (PPTase): SAR in hGST A1-1; shares compounds with NTMT1 inhibitor; hGST A1-1 enzyme activity counter-screen, qHTS; Potency, µM (top dose mostly 114 µM), without a hit: at the top dose activity change, negative = inhibition, usual class: inhibitors; 55 tested, under 10 active; AID 602391, 2012
HSD17B4 inh = Extended Characterization of HPGD Inhibitors: Counterscreen Against HSD17b4. shares compounds with NTMT1 inhibitor. purified HSD17B4, estradiol/NAD+, NADH fluorescence. Potency, µM (series often up to 57.1 µM), for the others: at the highest dose activity change, negative = inhibition, usual class: inhibitors. 230 compounds, 10% hits. AID 743187, 2013
ALDH1A1 inh = Extended Characterization of HPGD Inhibitors: Counterscreen Against ALDH1A1. shares compounds with NTMT1 inhibitor. recombinant ALDH1A1, NADH fluorescence, propionaldehyde/NAD+. Potency, µM (series often up to 57.1 µM), without a hit: at the highest dose activity change, negative = inhibition, most hits filed as inhibitors. 230 compounds, 93% hits. AID 743195, 2013
NNMT inh = Counterscreen qHTS for Inhibitors of N-terminal methyltransferase 1 (NTMT1): NNMT MTaseGlo assay. NNMT MTase-Glo luminescence, SAH detection. 120 compounds, 10% hits. shares compounds with NTMT1 inhibitor. Potency, µM (doses to about 57.1 µM), for inactives: top-dose activity, negative = inhibition, most hits filed as inhibitors
Numbers without * were called inactive; i = inactive; ? = inconclusive; nt = no result shown; [ ] = remark or other dose. In the library only some 4.7% were active in any assay of this set; here they are far more common. Unless noted, calls follow the shape of the dose curve; as a rule, active = well fitted curve in the direction sought with a large enough effect; inconclusive = small, poorly fitted or top-dose-only effect, or another doubt; inactive = no such curve, though single readings can be large; an effect the other way counts as inactive or inconclusive.

SMILES	HTT prom inh	NTMT1 inhibitor	GALC G270D act	HTT-AS act	FH mod	DRV1 agonist	NNMT inh	others
NC(=O)CC[C@@H](N)C(=O)O	-6%	11%[57.5 µM]	i	2%	-3%[53.3 µM]	-4	nt
O=C([C@@H]1CCCN(c2ccc3[nH]c(C4(n5cc(Cl)cn5)CC4)nc3n2)C1)N1CCCC1	nt	?	nt	nt	1%	nt	-11%
OCC(O)CCO/N=C1/C(c2c(O)[nH]c3ccccc23)=Nc2ccccc21 (stereo not given)	nt	?	nt	nt	-4%	nt	nt
Cc1ccc(F)cc1S(=O)(=O)N[C@@H]1CCN(Cc2ccc(OC(C)C)cc2)C1	nt	?	nt	nt	0%	nt	-15%
CCOc1ccc(CCNC(=O)c2cc3sccc3n2CCc2ccccc2)cc1OCC	nt	1%	nt	nt	nt	nt	nt
COc1cccc(C(=O)NCCNc2nc3cc(C)cc(C)c3cc2C#N)c1	nt	-6%[57.5 µM]	nt	nt	-3%	nt	?
COc1ccc(Cl)cc1N=C1NC(=O)CC(C(=O)Nc2ccccc2C(F)(F)F)S1 (stereo not given)	?	14%	i	-23%	-20%	13	nt
N#CC1C(=O)N=C(c2cc(Cl)ccc2O)C=C1c1cc(OCc2ccccc2)cc(OCc2ccccc2)c1 (stereo not given)	nt	10%[57.5 µM]	nt	nt	4%	nt	nt
CCOc1ccc(Cc2nc(-c3c(C)nc4ccccn34)cs2)cc1	nt	?	nt	nt	-26%	nt	?
NCCOc1cc(C(=O)Nc2cc(OCCN)c3ccccc3n2)nc(C(=O)Nc2cc(OCCN)c3ccccc3n2)c1	nt	22µM*	nt	nt	?	nt	-12%
Cc1ccc(S(=O)(=O)Nc2ccc(C(=O)Nc3ncc(-c4ccccc4)s3)cc2)cc1	nt	7%	nt	nt	nt	nt	nt
Cc1cccc(/C=C/c2onc(C)c2S(=O)(=O)N2CCC(C(=O)N3CCCCC3)CC2)c1	?	5%	i	-33%	-33%	-18	nt
Cc1ccccc1-c1ccc(=O)n(CC(=O)NCCc2ccccc2)n1	nt	-18%	nt	nt	nt	nt	nt
CC1=C(C(=O)Nc2ccon2)C(c2ccccc2Br)N=C(Nc2nc3ccccc3o2)N1 (stereo not given)	nt	-2%	nt	nt	nt	nt	nt
CC(C)(C)c1ccc(-c2nc3ccccc3[nH]2)cc1	nt	10µM*	nt	nt	0%[53.3 µM]	nt	?
O=C(Nc1ncc(Cc2ccc(C(F)(F)F)cc2)s1)c1cccc(-c2ccccc2)c1	nt	7%[57.5 µM]	nt	nt	nt	nt	nt
c1ccc(-c2oc3ncnc(NC[C@@H]4CCCO4)c3c2-c2ccccc2)cc1	?	10µM*	nt	-40%	0%	nt	?
COc1ccccc1N1CCN(C(CNC(=O)C(=O)NCc2ccc(F)cc2)c2cccnc2)CC1 (stereo not given)	?	5%	i	-78%	0%	8	nt
